Molecules are shown by their SMILES. A number with no mark means an inactive call. Calls of active or inactive are those of the source. Cut-off read from the data, not from the text of the source: active = log2 fold change growth below about -1.8; inactive = the rest.

The assay is described as follows: C. elegans growth inhibition, whole organism, log2 fold change (AID 1259336).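 Note: growth scored by imaging after five days at 20 °C.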 To be noted: anthelmintic screen, active compounds read low.
On to `CCCn1c(CNc2ccccc2O)nc2ccccc21`, for which the log2 fold change growth was 0.228.

In the case of `O=C(Nc1ccc(F)c(-c2nc3ncc(-c4ccccc4)cc3[nH]2)c1)N1CCCC1`, the log2 fold change growth was -5.81 (active).

Take `Cc1cc(C(=O)Nc2cnn(Cc3ccc(Cl)cc3Cl)c2)no1`: the log2 fold change growth was 0.545.

As to `C[C@H](Oc1cccc(Cl)c1)C(=O)Nc1ccc2oc(-c3ccncc3)nc2c1`, the log2 fold change growth is 0.206.

As to `C[C@H]1COC2(CCN(c3nc(=O)c4cc(C(F)(F)F)cc([N+](=O)[O-])c4s3)CC2)O1`, the log2 fold change growth was -0.284.

For the compound `c1coc(CNc2nc(N3CCCCC3)nc3ccccc23)c1`, the log2 fold change growth was -0.141.

On to `Cc1cc(NCCc2ccccc2)nc(/N=C(\N)Nc2ccc(Cl)cc2)n1`, for which the log2 fold change growth was 0.186.

On to `CC(C)(C)c1cnc(NC(=O)c2ccccc2O)s1`, for which the log2 fold change growth was 0.155.

In the case of `CS(=O)(=O)N1CCC(Cn2nc(Cc3cccc4ccccc34)c3c(N)ncnc32)CC1`, the log2 fold change growth was -0.695.

In the case of `CN1CCN(S(=O)(=O)c2ccc(-c3ccc4c(Nc5ncc(Cl)cn5)ccnc4c3)cc2)CC1`, the log2 fold change growth was 0.346.

In the case of `CC(C)(C)CN1C(=O)C(c2ccccc2)(c2ccccc2)N=C1N`, the log2 fold change growth was -5.48 (active).

For `Cc1ccc(NC(=O)C[C@H]2COc3ccccc3O2)cc1Cl`, the log2 fold change growth was -0.476.

As to `c1ccc(Oc2ccc(-c3cc(C4CCOCC4)[nH]n3)cc2)cc1`, the log2 fold change growth is -0.254.

Regarding `CN(C(=O)c1cc2c(-c3cncnc3)cccc2[nH]1)c1ccccc1`, the log2 fold change growth was -0.492.

Turning to `C[C@@H](C(=O)Nc1ccc2oc(-c3ccncc3)nc2c1)c1ccccc1`, the log2 fold change growth is 0.0616.

As to `CCOC(=O)c1cc(-c2csc(Nc3c(C)cc(C)cc3C)n2)on1`, the log2 fold change growth was -0.726.

As to `O=C1[C@@H](Oc2ccccc2)[C@@H](c2ccc(Cl)cc2)N1CCn1cnc2c(NCc3ccccc3)ncnc21`, the log2 fold change growth is -0.167.

Take `N=C(N)c1ccc(-c2cc(-c3ccccc3)on2)cc1`: the log2 fold change growth is 0.247.

Take `CC(=O)Nc1ccc(-c2noc(C[C@H]3CCCN(Cc4cccc(F)c4C)C3)n2)cc1`: the log2 fold change growth is 0.251.

For `CC(=O)NC[C@@H]1CN(c2ccc(N3CCOCC3)c(F)c2)C(=O)O1`, the log2 fold change growth was -0.257.

For the compound `CCN(CC)CCCCCCNc1cc(OC)cc2c(C)ccnc12`, the log2 fold change growth is -0.053.

`COc1ccc(CCN2CCC(NCc3cccc(N(C)C)c3)CC2)cc1`: the log2 fold change growth is 0.27.

In the case of `CCc1ccc([C@@H]2C[C@H](C(F)(F)F)n3ncc(C(=O)NCc4ccc(OC)cc4)c3N2)cc1`, the log2 fold change growth was -1.82 (active).

With `Cc1ccc(NC(=O)c2cc(S(=O)(=O)NC(C)(C)C)ccc2C)nc1`, the log2 fold change growth is 0.26.

Turning to `C[C@H]1CCCCN1C(=O)NCCc1coc(-c2ccc(F)cc2)n1`, the log2 fold change growth is 0.0232.

For the compound `CC(C)(C)n1nc(Cc2cccc3ccccc23)c2c(N)ncnc21`, the log2 fold change growth was -0.527.

Consider `N=C(N)c1ccc(OCCCCCOc2ccc(C(=N)N)cc2)cc1`, for which the log2 fold change growth is 0.291.

In the case of `CN1CCN(c2cc(-c3ccc(F)cc3)nc(-c3ccncc3)n2)CC1`, the log2 fold change growth was -1.96 (active).

Take `COc1cccc(-n2nnnc2S(C)(=O)=O)c1`: the log2 fold change growth was 0.157.

Regarding `Nc1ncc(-c2ccc(C(F)(F)F)nc2)cc1-c1ccc(C(F)(F)F)nc1`, the log2 fold change growth was 0.0312.

As to `COc1ccc(C(=N)N)cc1-c1cn(-c2ccc(C(=N)N)cc2)nn1`, the log2 fold change growth was -0.0296.

As to `COc1cccc(OC)c1C(=O)Nc1ccc(Cl)c(-c2nc3ccccc3s2)c1`, the log2 fold change growth is -0.202.

In the case of `COc1ccc2nccc(NC(=O)C3CCN(CCc4ccc(Cl)cc4)CC3)c2n1`, the log2 fold change growth was 0.423.

Regarding `COc1ccc(-c2onc(C(F)(F)F)c2-c2ccc(Cl)cc2)c(O)c1`, the log2 fold change growth was 0.102.

As for `COc1ccc(O[C@@H](C)C(=O)Nc2ccc(Cl)cc2C)cc1`, the log2 fold change growth was 0.539.

Take `O=C(Nc1ccnc(-c2cccnc2)n1)c1cc(C(F)(F)F)cc(C(F)(F)F)c1`: the log2 fold change growth was 0.327.

In the case of `CC(C)[C@@H](C(=O)Nc1ccc(S(=O)(=O)N(C)C)cc1)c1ccc(Cl)cc1`, the log2 fold change growth is -5.06 (active).

As for `CS(=O)(=O)N1CCC(CCn2nc(Cc3cccc4ccccc34)c3c(N)ncnc32)CC1`, the log2 fold change growth was -1.16.

(Values after PubChem BioAssay AID1259336 (Sattelle Laboratory, UCL Respiratory, Division of Medicine, …, 2017).)
